Inconclusive results are not listed. Activity calls are given as the source filed them. The calls were made as follows, unless noted: active = hit-call score of the fitted dose curve at least 0.9, where 1 is the maximum; inactive = score below 0.9.
How the values were obtained:
[1] = CCTE_Simmons_MITO_basal_resp_rate: CCTE's HepG2 Seahorse XF Respirometric Screening Assay at Basal Respiratory State, Simmons Lab (AID 2284001); conditions: actives raise or lower the signal
Outline: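 Basal-phase OCR in HepG2 cells, read at 6-min intervals across a 72-min run, with test compound injected at 125 nM–100 uM final (7 points). Fitted both directions against DMSO; three biological replicates per concentration.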

[2] = CCTE_Simmons_MITO_max_resp_rate: CCTE's HepG2 Seahorse XF Respirometric Screening Assay at Maximal Respiratory State [uncoupled], Simmons Lab (AID 2284002); conditions: actives raise or lower the signal
Outline: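 HepG2 oxygen consumption measured on Seahorse XF after FCCP uncoupling, following test compound injection; 7 concentrations from 125 nM to 100 uM final. Readings every 6 min over 72 min, three biological replicates; bidirectional fit versus DMSO.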

[3] = CCTE_Simmons_MITO_inhib_resp_rate: CCTE's HepG2 Seahorse XF Respirometric Screening Assay at Inhibited Respiratory State [full ETC block], Simmons Lab (AID 2284006); conditions: actives raise or lower the signal
Outline: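 This endpoint is the respiration rate remaining after rotenone/antimycin A block, in HepG2 cells on a Seahorse XF96. Chemicals spanned 125 nM–100 uM final, in three biological replicates. OCR was read every 6 minutes for 72 minutes and compared with DMSO vehicle.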

[4] = CCTE_Simmons_MITO_viability: CellTiter-Glo Viability Assessment for CCTE's HepG2 Seahorse XF Respirometric Screening Assay [post-hoc], Simmons Lab (AID 2284007; active = hit-call score of the fitted dose curve at least 0.9, where 1 is the maximum;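 as to AC50: cells exposed to chemical for 90 min before the ATP read; actives lower ATP signal relative to DMSO baseline meaning reduced viability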)
Outline: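 Luciferase-coupled ATP read-out after the Seahorse run: HepG2 cells treated 90 minutes with test chemical, 7-point series of 125 nM–100 uM final, in triplicate biological runs. Vehicle DMSO; dichlone as positive control over 8 concentrations.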

[5] = CCTE_Shafer_MEA_acute_spike_number: CCTE's Neural Acute Assay for Total Number of Spikes, Shafer Lab (AID 2284008);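 as to AC50: curve fitted for decrease in spike count so AC50 reflects inhibitors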
Outline: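 Rat primary cortical neurons on 48-well MEA plates, DIV 13 or 15, at 37 C. 40 min baseline then 40 min with compound (0.03-40 uM); spikes detected at 8x rms noise, expressed as percent change from baseline.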

[6] = CCTE_Shafer_MEA_acute_firing_rate_mean: CCTE's Neural Acute Assay for Mean Firing Rate, Shafer Lab (AID 2284009);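 also: analyzed for loss of signal so actives lower firing rate relative to DMSO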
Outline: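 Primary rat cortical neurons on 16-electrode MEA wells were exposed on DIV 13 or 15 to compound (0.03-40 uM). Spike counts per recording time, averaged over electrodes, were compared between 40-min baseline and 40-min post-exposure recordings as percent change.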

[7] = CCTE_Harrill_HTTr_Viability_MCF7: CCTE's 6-hour Cell Viability Assessment for the High-Throughput Transcriptomics (HTTr) Platform, in MCF-7 cells cultured in DMEM + 10% fetal bovine serum, Harrill Lab (AID 2284010)
Outline: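 Propidium iodide exclusion, imaged by high-content analysis, gauged viability after a six-hour exposure across eight concentrations. Cells were MCF-7 grown in DMEM with 10% fetal bovine serum; fits run in both directions against DMSO.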

[8] = CCTE_Harrill_HTTr_Apoptosis_MCF7: CCTE's 6-hour Apoptosis Assessment for the High-Throughput Transcriptomics (HTTr) Platform, in MCF-7 cells cultured in DMEM + 10% fetal bovine serum, Harrill Lab (AID 2284011)
Outline: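 MCF-7 cells in DMEM + 10% FBS exposed 6 h to chemicals over an eight-point dilution series. Caspase-3/7 activation imaged by high-content CellEvent Green staining; fitted bidirectionally versus DMSO.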

[9] = CCTE_Shafer_MEA_acute_burst_number: CCTE's Neural Acute Assay for Single-Electrode Bursts, Shafer Lab (AID 2284013)
Outline: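 Primary rat cortical neurons on 16-electrode MEA wells, DIV 13 or 15, exposed to compound (0.03-40 uM; ≥3 wells); 40-min recordings at 37 C before and after treatment. Burst count expressed as percent change from baseline, DMSO as negative control.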

[10] = CCTE_Shafer_MEA_acute_burst_duration_mean: CCTE's Neural Acute Assay for Mean Burst Duration, Shafer Lab (AID 2284014);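 also: hits are decreases in mean burst duration relative to DMSO controls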
Outline: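 Mean burst duration was compared between a 40 min baseline and a 40 min recording in the presence of compound (0.03-40 uM, 37 C), giving percent change per well. Cultures were rat cortical neurons at DIV 13 or 15; wells needed ≥10 active electrodes.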

[11] = CCTE_Shafer_MEA_acute_per_burst_spike_number_mean: CCTE's Neural Acute Assay for Average Number of Spikes Per Burst, Shafer Lab (AID 2284015);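 also: hits are decreases in mean spikes per burst versus baseline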
Outline: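 Percent change in mean spikes per single-electrode burst is compared between a 40 min baseline and a 40 min recording with compound (0.03-40 uM). Cultures were rat cortical neurons on MEA plates at DIV 13 or 15, recorded at 37 C, with DMSO as the negative control.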

[12] = CCTE_Shafer_MEA_acute_interburst_interval_mean: CCTE's Neural Acute Assay for Mean Interburst Interval, Shafer Lab (AID 2284016);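 also: percent change of mean interburst interval versus each well's own pre-dose baseline; curves fitted for decrease in interburst interval relative to DMSO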
Outline: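 Percent change in mean single-electrode interburst interval was calculated per well from 40 min recordings before and after compound (0.03-40 uM). Recordings were made at 37 C on rat cortical cultures at DIV 13 or 15, with spikes detected at 8x rms threshold.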

[13] = target: Nucleoli Translocation, AR (gene 367) (UniProt P10275); assay: UPITT_HCI_U2OS_AR_TIF2_Nucleoli_Antagonist: University of Pittsburgh U2OS Androgen Receptor-Transcriptional Intermediary Factor 2 (AR-TIF2) Antagonism High Content Imaging Assay for Nucleoli Translocation (AID 2283997; active = hit-call score of the fitted dose curve at least 0.9, where 1 is the maximum)
Nucleoli Translocation, AR (gene 367), sequence (P10275 whole entry, looked up): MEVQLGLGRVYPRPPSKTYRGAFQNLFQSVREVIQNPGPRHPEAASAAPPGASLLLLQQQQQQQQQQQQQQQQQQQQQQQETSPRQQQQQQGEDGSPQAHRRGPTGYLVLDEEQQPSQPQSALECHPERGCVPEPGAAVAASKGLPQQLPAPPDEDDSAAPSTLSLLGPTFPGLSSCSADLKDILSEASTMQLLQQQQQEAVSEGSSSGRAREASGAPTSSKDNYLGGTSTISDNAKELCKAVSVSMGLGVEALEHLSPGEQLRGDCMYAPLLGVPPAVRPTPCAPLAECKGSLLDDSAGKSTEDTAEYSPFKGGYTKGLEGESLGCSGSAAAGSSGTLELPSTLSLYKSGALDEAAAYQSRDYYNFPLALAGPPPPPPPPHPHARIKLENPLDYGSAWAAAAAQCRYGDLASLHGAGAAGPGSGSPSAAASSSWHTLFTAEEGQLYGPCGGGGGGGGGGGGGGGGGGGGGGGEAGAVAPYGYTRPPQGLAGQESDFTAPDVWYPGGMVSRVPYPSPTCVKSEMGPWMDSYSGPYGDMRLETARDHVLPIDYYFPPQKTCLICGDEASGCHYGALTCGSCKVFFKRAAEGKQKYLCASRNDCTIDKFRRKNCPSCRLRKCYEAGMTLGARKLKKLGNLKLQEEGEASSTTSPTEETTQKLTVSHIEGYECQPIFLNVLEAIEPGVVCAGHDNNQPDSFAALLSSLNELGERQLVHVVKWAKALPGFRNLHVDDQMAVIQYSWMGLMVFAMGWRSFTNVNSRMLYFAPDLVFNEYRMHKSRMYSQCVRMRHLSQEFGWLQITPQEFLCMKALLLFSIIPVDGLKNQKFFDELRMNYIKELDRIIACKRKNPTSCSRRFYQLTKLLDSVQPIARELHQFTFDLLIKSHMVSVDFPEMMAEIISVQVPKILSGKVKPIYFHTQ
Outline: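 Antagonism is read as loss of nucleolar AR-RFP signal relative to DHT, imaged in U2OS cells also carrying GFP-TIF2. Compounds screened at 20 uM final, 0.2% DMSO; primary actives retested in triplicate.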

[14] = target: Nucleoli Translocation, AR (gene 367) (UniProt P10275); assay: UPITT_HCI_U2OS_AR_TIF2_Nucleoli_Agonist: University of Pittsburgh U2OS Androgen Receptor-Transcriptional Intermediary Factor 2 (AR-TIF2) Agonism High Content Imaging Assay for Nucleoli Translocation (AID 2283998; active = hit-call score of the fitted dose curve at least 0.9, where 1 is the maximum)
Outline: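 U2OS cells expressing RFP-tagged human AR and GFP-tagged TIF2; red fluorescence in nucleoli quantified by high-content imaging. Primary screen at 20 uM final (0.2% DMSO); concentration-response 0.195–50 uM (0.5% DMSO), fitted upward versus DMSO.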

[15] = target: Ratio of Nucleoli Translocation and Cytoplasm, AR (gene 367) (UniProt P10275); assay: UPITT_HCI_U2OS_AR_TIF2_Nucleoli_Cytoplasm_Ratio_Antagonist: University of Pittsburgh U2OS Androgen Receptor-Transcriptional Intermediary Factor 2 (AR-TIF2) Antagonism High Content Imaging Assay for Ratio of Nucleoli Translocation and Cytoplasm (AID 2283999; active = hit-call score of the fitted dose curve at least 0.9, where 1 is the maximum;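 also: antagonists lower the DHT-driven ratio of nucleolar to cytoplasmic red signal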)
Ratio of Nucleoli Translocation and Cytoplasm, AR (gene 367), sequence (P10275 whole entry, looked up): as above
Outline: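 High-content imaging of red fluorescence ratio, nucleoli versus cytoplasm, in U2OS expressing AR-RFP and TIF2-GFP, fitted relative to DHT. Compounds tested once at 20 uM final, then 0.195 to 50 uM final in serial dilution.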

[16] = target: Ratio of Nucleoli Translocation and Cytoplasm, AR (gene 367) (UniProt P10275); assay: UPITT_HCI_U2OS_AR_TIF2_Nucleoli_Cytoplasm_Ratio_Agonist: University of Pittsburgh U2OS Androgen Receptor-Transcriptional Intermediary Factor 2 (AR-TIF2) Agonism High Content Imaging Assay for Ratio of Nucleoli Translocation and Cytoplasm (AID 2284000; active = hit-call score of the fitted dose curve at least 0.9, where 1 is the maximum;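 also: hits raise the red nucleolar to cytoplasm ratio above vehicle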)
Outline: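 Compounds tested at 20 uM final in primary screen (0.2% DMSO) and 0.195-50 uM final in dose-response (0.5% DMSO). Imaging of human U2OS cells bearing RFP-AR and GFP-TIF2; endpoint is nucleoli/cytoplasm red signal ratio, positive direction relative to DMSO.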

[17] = CCTE_Harrill_HTTr_CellCount_MCF7: CCTE's Cell Proliferation Assessment for the High-Throughput Transcriptomics (HTTr) Platform, Harrill Lab (AID 2284012; active = hit-call score of the fitted dose curve at least 0.9, where 1 is the maximum;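 also: cells exposed to compound for six hours; intended direction is loss of nuclei count meaning fewer cells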)
Outline: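 Cell count from high-content imaging of Hoechst-labeled nuclei serves as viability/growth readout. Chemicals were applied to MCF-7 cells in eight concentrations for six hours, with fitting in both directions relative to DMSO.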

Measured: AC50

C[C@]12CC[C@@H]3c4ccc(O)cc4CC[C@H]3[C@@H]1CC[C@H]2O
active: [1] 36.1 µM
not listed: [13] | [14] | [15] | [16] | [17]
inactive: all other assays above

OC12N=C(c3ccccc3)SC1Cc1cc(Cl)ccc12 (configuration not stated)
active: [5] 6.83 µM | [6] 6.86 µM | [9] 6.49 µM | [10] 20 µM | [12] 6.48 µM
inactive: [1] | [2] | [3] | [4] | [7] | [8] | [11]

COc1cc(C(=O)NC2CCN(C)CC2)ccc1Nc1ncc2c(n1)N(C1CCCC1)CC(F)(F)C(=O)N2C
inactive: [13] | [15] | [16] | [7] | [8] | [9]
active: [14] 46.5 µM | [5] 7.05 µM | [6] 7.05 µM | [10] 1.85 µM | [11] 29.9 µM | [12] 3.83 µM

Cc1ccc(C(C)C)cc1
inactive: [13] | [14] | [15] | [16] | [7] | [8]

CCCC(=O)OCCC(C)C
inactive: [13] | [14] | [15] | [16] | [7] | [8]

CC(C)(O)c1ccc(CNC(=O)c2cccnc2Oc2ccc3nonc3c2)cc1
inactive: [1] | [2] | [3] | [4] | [7] | [8]

CCCCCCCCN(C)CCCCCCCC
inactive: [13] | [16] | [7] | [8]

OCCO
inactive: [13] | [14] | [15] | [16] | [7] | [8] | [17]

Cc1occc1C(=O)Nc1ccc(C(=O)N2CCC(F)(F)/C(=C\C(=O)N3CCC(N4CCCCC4)CC3)c3ccccc32)cc1
inactive: [13] | [14] | [16] | [7] | [8]

CN(C[C@@H](CC[N+]12CCC(C3CCCCC3)(CC1)CC2)c1ccc(Cl)c(Cl)c1)C(=O)c1cc(C(F)(F)F)cc(C(F)(F)F)c1
inactive: [12]
active: [13] 50 µM | [15] 29.6 µM | [16] 50 µM | [5] 0.273 µM | [6] 0.273 µM | [7] 78.6 µM | [8] 42.5 µM | [9] 0.249 µM | [10] 1.19 µM | [11] 1.14 µM

CC(C)(C)c1csc(-c2cc3cc(OCc4ccccc4CC(=O)O)ccc3o2)n1
active: [1] 4.24 µM | [2] 4.72 µM | [3] 4.67 µM | [4] 50 µM
inactive: [7] | [8]

Source: PubChem BioAssay (EPA / NIEHS)
